The values below come from PubChem BioAssay (NCI).

The structures appear in SMILES notation. The panel holds about 83,000 compounds, 20% with a hit somewhere; the sample as a whole holds those more often.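 A percent growth of 40 corresponds to 60% growth inhibition; 0 means no net growth; -100 means all cells died. Active threshold: below 10.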 Values without a mark were called inactive. The source made the active and inactive calls.

Test systems include DU-145 prostate; K-562 leukemia; MALME-3M melanoma; MDA-MB-231 breast; SF-268 CNS; SF-295 CNS; SF-539 CNS; UACC-257 melanoma; HCT-15 colon; HT29 colon; SNB-75 CNS; SNB-19 CNS; U251 CNS; PC-3 prostate; UACC-62 melanoma; LOX IMVI melanoma; SK-MEL-28 melanoma; SK-MEL-5 melanoma.
Common to all, as to test: NCI-60 one-dose screen, 48 h (100 = growth as untreated, 0 = no growth, -100 = all killed)
What all share (conditions): 10 µM unless noted

`CCN(CC)CCOc1ccc(/C(=C(\C)c2ccc(OC)c(F)c2)c2ccc(Cl)cc2)cc1`: the growth with DU-145 prostate is 84%; in the experiment with K-562 leukemia it was 19%; with MALME-3M melanoma, 55.9%; with MDA-MB-231 breast, 87.6%; in the experiment on SF-268 CNS it was 87.4%; in the experiment with SF-295 CNS, 61.6%. The growth with SF-539 CNS was 24.5%; in the experiment on UACC-257 melanoma, 68.4%; in the experiment on HCT-15 colon, 7.79% (active); in the experiment on HT29 colon it was 14.9%; with SNB-75 CNS it was 94.7%; in the experiment with SNB-19 CNS, 91.8%. In addition, the growth in the experiment with U251 CNS was 66.8%; in the experiment on PC-3 prostate, 64.8%; in the experiment on UACC-62 melanoma, 60.1%; in the experiment on LOX IMVI melanoma, 1.85% (active); with SK-MEL-28 melanoma it was 68%.

For the molecule `CC(=O)Nc1ccc(-c2cc3c(NCc4ccc(F)cc4)ncnc3s2)cc1`, the growth in the experiment with DU-145 prostate is 86.3%; with K-562 leukemia, 86.8%; in the experiment on MALME-3M melanoma it was 59.5%; with MDA-MB-231 breast, 83%; in the experiment on SF-268 CNS it was 68%; in the experiment on SF-295 CNS it was 82.6%. The growth with SF-539 CNS is 56.6%; in the experiment with UACC-257 melanoma it was 86.8%; in the experiment with HCT-15 colon, 88.8%; with HT29 colon, 102%; in the experiment with SNB-75 CNS, 70.1%; in the experiment on SNB-19 CNS it was 57.8%. Further, the growth is 77.6% in the experiment with U251 CNS; 81% in the experiment on PC-3 prostate; 73% in the experiment on UACC-62 melanoma; 82.4% in the experiment with LOX IMVI melanoma; 93.5% with SK-MEL-28 melanoma.

Turning to `COc1ccc(/C=C2\COc3ccc(O)c(O)c3C2=O)c(OC)c1`, the growth was 67.2% in the experiment with DU-145 prostate; 14% in the experiment with K-562 leukemia; 32.9% in the experiment on MALME-3M melanoma; 56.6% with MDA-MB-231 breast; 54.8% in the experiment with SF-268 CNS; 95.6% in the experiment with SF-295 CNS. Also, the growth in the experiment on SF-539 CNS is 49.5%; in the experiment with UACC-257 melanoma it was 54.4%; in the experiment on HCT-15 colon, 16.8%; with HT29 colon, 73.6%; in the experiment on SNB-75 CNS, 57.7%; in the experiment with SNB-19 CNS it was 76%. The growth in the experiment with U251 CNS is 44.4%; with PC-3 prostate it was 49.6%; with UACC-62 melanoma it was 47.8%; in the experiment on LOX IMVI melanoma, 30.7%; in the experiment with SK-MEL-28 melanoma, 76.4%.

Consider `C=C1C(=O)O[C@H]2[C@H]1CC/C(COC(=O)/C=C\C(=O)NCc1ccc(Cn3c(=O)sn(-c4ccc(C#N)cc4)c3=O)cc1)=C\CC[C@@]1(C)O[C@@H]21`, for which the growth with DU-145 prostate was -94.4% (active); with K-562 leukemia it was -8.61% (active); in the experiment on MALME-3M melanoma, -95% (active); with MDA-MB-231 breast, -86% (active); with SF-268 CNS, -75.2% (active); in the experiment on SF-295 CNS it was 56.4%. Further, the growth with SF-539 CNS was -99.3% (active); with UACC-257 melanoma, -68.2% (active); in the experiment on HCT-15 colon, -33.9% (active); with HT29 colon it was -13.2% (active); in the experiment on SNB-75 CNS, -82.2% (active); in the experiment with SNB-19 CNS, -65% (active). Moreover, the growth is -66.4% (active) with U251 CNS; -62.4% (active) in the experiment with PC-3 prostate; -99.4% (active) with UACC-62 melanoma; -86.8% (active) in the experiment on LOX IMVI melanoma; -96.2% (active) with SK-MEL-28 melanoma.

In the case of `Cc1nc(Nc2ccc(NC(=S)Nc3ccccc3)cc2)nc2nc(Nc3ccc(S(=O)(=O)O)cc3)[nH]c(=O)c12`, the growth is 145% in the experiment on DU-145 prostate; 71% in the experiment on K-562 leukemia; 104% in the experiment with MALME-3M melanoma; 94.4% in the experiment with MDA-MB-231 breast; 106% with SF-268 CNS; 113% in the experiment on SF-295 CNS. The growth in the experiment with SF-539 CNS was 132%; in the experiment with UACC-257 melanoma it was 136%; in the experiment with HCT-15 colon it was 127%; in the experiment on HT29 colon, 145%; with SNB-75 CNS, 128%; in the experiment with SNB-19 CNS it was 96.2%. Also, the growth in the experiment on U251 CNS is 110%; in the experiment on PC-3 prostate it was 99.5%; with SK-MEL-5 melanoma, 117%; in the experiment with UACC-62 melanoma, 105%; in the experiment on LOX IMVI melanoma, 109%; with SK-MEL-28 melanoma it was 125%.

For the molecule `O=C1/C(=C/c2ccc([N+](=O)[O-])cc2)COc2ccc(O)c(O)c21`, the growth in the experiment on DU-145 prostate is -19.1% (active); with K-562 leukemia, 5.31% (active); in the experiment on MALME-3M melanoma it was -44.2% (active); in the experiment with MDA-MB-231 breast, -27.1% (active); with SF-268 CNS, -25.3% (active); in the experiment with SF-295 CNS it was 83.7%. The growth is -91.6% (active) in the experiment on SF-539 CNS; 40.3% in the experiment on UACC-257 melanoma; -45.9% (active) with HCT-15 colon; 4.87% (active) in the experiment on HT29 colon; 18.8% in the experiment with SNB-75 CNS; 15% in the experiment with SNB-19 CNS. In addition, the growth is -34.7% (active) with U251 CNS; -6.72% (active) in the experiment with PC-3 prostate; -19.2% (active) with UACC-62 melanoma; -75.5% (active) in the experiment with LOX IMVI melanoma; 54.6% with SK-MEL-28 melanoma.

With `C=C1C(=O)O[C@H]2[C@H]1CC/C(COC(=O)/C=C\C(=O)NCc1ccc(Cn3c(=O)sn(CCCC)c3=O)cc1)=C\CC[C@@]1(C)O[C@@H]21`, the growth in the experiment with DU-145 prostate was -95.5% (active); with K-562 leukemia, 0.287% (active); in the experiment with MALME-3M melanoma, -93.3% (active); in the experiment on MDA-MB-231 breast it was -84.4% (active); in the experiment on SF-268 CNS it was -64.4% (active); with SF-295 CNS, 65.1%. The growth with SF-539 CNS was -98.9% (active); in the experiment with UACC-257 melanoma it was -52.8% (active); in the experiment with HCT-15 colon, -29.8% (active); in the experiment on HT29 colon, -22.2% (active); in the experiment with SNB-75 CNS, -63.6% (active); in the experiment with SNB-19 CNS, 20.5%. The growth was -64.3% (active) with U251 CNS; -59.7% (active) with PC-3 prostate; -97.4% (active) in the experiment with UACC-62 melanoma; -83.5% (active) in the experiment with LOX IMVI melanoma; -92.1% (active) in the experiment with SK-MEL-28 melanoma.

Turning to `Cn1cc(-c2ccc3ncc(-c4ccc(CC(=O)Nc5cc(C(C)(C)C)nn5C)cc4)cc3c2)cn1`, the growth with DU-145 prostate is 18.1% [30 µM]; in the experiment on K-562 leukemia, 7% [30 µM] (active); in the experiment with MALME-3M melanoma, -0.381% [30 µM] (active); with MDA-MB-231 breast, 36% [30 µM]; in the experiment with SF-268 CNS, 25.3% [30 µM]; in the experiment with SF-295 CNS it was 12.2% [30 µM]. The growth was 19.3% [30 µM] in the experiment with SF-539 CNS; 7.37% [30 µM] (active) with UACC-257 melanoma; 7.79% [30 µM] (active) in the experiment on HCT-15 colon; 36.5% [30 µM] with HT29 colon; 22% [30 µM] with SNB-75 CNS; 41.9% [30 µM] with SNB-19 CNS. In addition, the growth with U251 CNS was 35% [30 µM]; in the experiment on PC-3 prostate, 5.27% [30 µM] (active); in the experiment on UACC-62 melanoma, -33.9% [30 µM] (active); in the experiment with LOX IMVI melanoma, -18.4% [30 µM] (active); in the experiment with SK-MEL-28 melanoma, 14.5% [30 µM].
